Measured values from PubChem BioAssay (EPA / NIEHS).
A structure can be active in one record and inactive in another. The source made the active and inactive calls. Rule for the calls: active = hit-call score of the fitted dose curve at least 0.9, where 1 is the maximum; inactive = score below 0.9.

Assay: ATG_TAL_CIS: Attagene CIS-FACTORIAL HepG2 Assay for human TAL Basal Promoter (AID 2282966)
Conditions: HepG2 Attagene cis-factorial TAL promoter reporter; actives raise or lower the signal
Protocol: ATG_CIS is a cell-based, multiplexed-readout assay that uses HepG2, a human liver cell line, with measurements taken at 24 hours after chemical dosing in a 24-well plate.ATG_TAL_CIS is one of 52 assay component(s) measured or calculated from the ATG_CIS assay. It is designed to make measurements of mRNA induction, a form of inducible reporter, as detected with fluorescence intensity signals by Reverse transcription polymerase chain reaction (RT-PCR) and Capillary electrophoresis technology.Data from the assay component ATG_TAL_CIS was analyzed into 1 assay endpoint. This assay endpoint, ATG_TAL_CIS, was analyzed with bidirectional fitting relative to DMSO as the negative control and baseline of activity. Using a type of inducible reporter, measures of mRNA for gain or loss-of-signal activity can be used to understand the background control at the transcription factor-level as they relate to the gene . Furthermore, this assay endpoint can be referred to as a secondary readout, because this assay has produced multiple assay endpoints where this one serves a background control function. To generalize the intended target to other relatable targets, this assay endpoint is annotated to the background measurement intended target family, where the subfamily is internal marker.
Human liver HepG2 cells are transiently transfected with multiple reporter transcription units (MRTUs) in 6-well plates using FuGene 6 reagent (Roche; 3 ml FuGene/1 mg DNA). The MRTU constructs are regulated by a cis-regulating element (promoter). […] A major difference between the CIS and TRANS system is that in CIS activities of endogenous TFs are measured, whereas the TRANS assay evaluates changes in activities of exogenous, chimeric NR-Gal4 proteins. […] At the end of 24 hour incubation, total RNA was isolated using TriZol reagent (Invitrogen). The isolated RNA is then reverse-transcribed using oligo(dT) primer and Mo-MLV reverse transcriptase (Invitrogen) with DNAse I (Ambion) treatment for 30 min. The one-tenth of the produced cDNA was amplified by PCR using Taq DNA polymerase (Invitrogen) and two reporter sequence-specific primers. The PCR products were fluorescently labeled by primer extension with 6-arboxyfluorescein (6-FAM) 5'-labeled reporter sequence-specific primer (2 min at 95 C, 20 s at 68 C and 10 min at 72 C) and these products were digested with 5U of HpaI (New England Biolabs) for 2h at 37 C. The fragments were purified using Qiaquick PCR columns (Qiagen), analyzed on an ABI 3130xL genetic analyzer (Applied Biosystems) with peak positions identified by using a set of X-rhodamine (ROX)-labeled MapMarker1000 molecular weight standards (BioVentures). The raw capillary electrophoresis data was processed using Attagraph software (Attagene).

Row | Structure (SMILES) | outcome | AC50
1 | C[C@H]1C(=O)O[C@@H]2CCN3CC=C(COC(=O)[C@](C)(O)[C@]1(C)O)[C@H]23 | inactive | –
2 | CCOc1ccc(N)cc1 | inactive | –
3 | CC(C=O)Cc1ccc2c(c1)OCO2 (stereo not given) | inactive | –
4 | CCCSP(=S)(OCC)Oc1ccc(SC)cc1 (stereo not given) | inactive | –
5 | CCNc1nc(NCC)nc(SC)n1 | inactive | –
6 | O=C1c2ccccc2C(=O)C1C(=O)C(c1ccccc1)c1ccc(Cl)cc1 (stereo not given) | – | 161 µM (active)
7 | Oc1c(Br)cc(Br)cc1Br | inactive | –
8 | CC(C)N(C(=O)CCl)c1ccccc1 | inactive | –
9 | C=C(C)C(=O)OCCCCOC(=O)C(=C)C | inactive | –
10 | c1ccc2sc(SNC3CCCCC3)nc2c1 | inactive | –
11 | CCC[CH2][Sn]([Cl])([Cl])[CH2]CCC | inactive | –
12 | CN(C)CCN(C)C | inactive | –
13 | CN(C)C(=S)S | inactive | –
14 | O=[N+]([O-])c1cccc2ccccc12 | inactive | –
15 | COCCl | inactive | –
16 | Cc1cc(Cl)ccc1O | inactive | –
17 | O=S1(=O)OC(c2cc(Br)c(O)c(Br)c2)(c2cc(Br)c(O)c(Br)c2)c2ccccc21 | inactive | –
18 | O=C1C=CC(=O)c2ccccc21 | inactive | –
19 | Cc1c([N+](=O)[O-])c(C)c([N+](=O)[O-])c(C(C)(C)C)c1[N+](=O)[O-] | inactive | –
20 | CCCCCCCCCCCCN(C)C | – | 51.4 µM (active)

Row | Structure (SMILES) | outcome | AC50
21 | CC(C)O.CC(C)O.OCCN(CCO)CCO.OCCN(CCO)CCO.[Ti] | inactive | –
22 | CC(C)(C)c1cc([N+](=O)[O-])cc(C(C)(C)C)c1O | inactive | –
23 | CNC(=O)N(C)c1nc2ccccc2s1 | inactive | –
24 | CN(CCCC(O)c1cccnc1)N=O (stereo not given) | inactive | –
25 | CC(C)(C)c1ccc(CCOc2ncnc3ccccc23)cc1 | inactive | –
26 | CCOP(=O)(OCC)OC(=CCl)c1ccc(Cl)cc1Cl | inactive | –
27 | N#CCC#N | inactive | –
28 | N#CCCC(Br)(C#N)CBr (stereo not given) | inactive | –
29 | O=C(Cc1ccccc1)OCCc1ccccc1 | inactive | –
30 | O=C(N[C@H]1CN2CCC1CC2)c1ccc2c(c1)OCCO2 | inactive | –
31 | Fc1cccc(Cl)c1CCl | inactive | –
32 | COC(=O)c1cc(Oc2ccc(Cl)cc2Cl)ccc1[N+](=O)[O-] | inactive | –
33 | CC(C)(c1ccccc1)c1cc(-n2nc3ccccc3n2)c(O)c(C(C)(C)c2ccccc2)c1 | inactive | –
34 | C1CCC(C2CCCCC2)CC1 | inactive | –
35 | CCC(C)(C#N)N=NC(C)(C#N)CC (stereo not given) | inactive | –
36 | CCOC(=O)OC1=C(c2cc(C)ccc2C)C(=O)NC12CCC(OC)CC2 (stereo not given) | inactive | –
37 | O=S(=O)(F)C(F)(F)C(F)(F)C(F)(F)C(F)(F)F | inactive | –
38 | CCCCS(=O)(=O)Cl | inactive | –
39 | O=c1oc2ccccc2c(O)c1C(CC(O)c1ccc(-c2ccc(Br)cc2)cc1)c1ccccc1 (stereo not given) | inactive | 41.7 µM (active)
